Screens (PubChem)
Rows were chosen to be rich in hits. Some 2.3% of all compounds tested hit in one or more screens of this group.
HSP90 inh = HSP90 refolding inhibition in rabbit reticulocyte lysate; luciferase refolding luminescence, 3 h; inhibition, % at 5.6 µM; actives 0.91% (n = 290,000);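 active = inhibition above the screen-wide mean plus 3 SD, computed separately per campaign, cut at about 16% in these data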;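 note: 0% = DMSO wells and 100% = 60 µM geldanamycin wells; inhibitors lower the luminescence because luciferase stays unfolded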
SENP7 inh = SENP7 protease inhibition | Q9BQF6 | actives 1.5% (n = 330,000) | recombinant SENP7, Z-RLRGG-aminoluciferin luminescence, 40 min | inhibition, % at 5 µM;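 active = inhibition above about 50% at the single test dose, limit read from the data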;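 note: plate controls were DMSO with enzyme for no effect and no enzyme buffer wells for full effect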
Target sequence (Q9BQF6 706-1050 limits assumed): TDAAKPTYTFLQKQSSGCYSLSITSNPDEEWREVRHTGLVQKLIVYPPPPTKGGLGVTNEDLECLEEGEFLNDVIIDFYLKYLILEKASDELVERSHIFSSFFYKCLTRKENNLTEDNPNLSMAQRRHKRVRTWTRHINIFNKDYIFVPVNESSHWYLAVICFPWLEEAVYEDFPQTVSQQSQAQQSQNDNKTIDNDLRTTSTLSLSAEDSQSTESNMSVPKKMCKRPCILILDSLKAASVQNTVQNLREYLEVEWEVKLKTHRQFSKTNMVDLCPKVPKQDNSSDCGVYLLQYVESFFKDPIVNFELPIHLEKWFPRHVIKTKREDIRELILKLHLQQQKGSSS
SENP8 block-1 = SENP8 (human) protease inhibition; Q96LD8; recombinant SENP8, Nedd8 substrate fluorescence; inhibition, % at 20 µM; actives 0.64% (n = 360,000); AID 602440; in the data active = inhibition mostly above about 40%, no sharp cut-off; inactive = mostly below about 27%
SENP6 inh = blocks the human protease SENP6. actives 1.8% (n = 330,000). AID 2599. Q9GZR1. inhibition, % at 10 µM. Recombinant SENP6 catalytic domain, aminoluciferin luminescence;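 active = inhibition above about 50% at the single tested dose, limit read from the data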;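 note: plate controls were DMSO wells with enzyme for no effect and DMSO wells lacking enzyme for full effect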
SENP8 block-2 = blocks the human protease SENP8. actives 1.2% (n = 330,000). purified SENP8, Z-RLRGG-aminoluciferin cleavage, luminescence. AID 2540. Q96LD8. inhibition, % at 10 µM; in the data active = inhibition above about 50%
LGR2 antag = inhibitors of bursicon-induced Drosophila LGR2 receptor cAMP signaling; HEK293 LGR2, CRE-luciferase, bursicon-stimulated, 4 h; inhibition, % at 9.99 µM; actives 0.35% (n = 380,000);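 active = drop in luminescence signal, shown as inhibition above about 50% in the replicate tests, limit read from the data, passing the limit was not always enough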;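 note: agonist challenge used bursicon conditioned medium at about half maximal strength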
Active calls of the source: *; i = inactive; · = no result given.

SMILES | HSP90 inh | SENP7 inh | SENP8 block-1 | SENP6 inh | SENP8 block-2 | LGR2 antag
C[C@H]1CN([C@@H](C)CO)C(=O)c2cc(NS(=O)(=O)c3cccs3)ccc2O[C@@H]1CN(C)C(=O)Nc1ccc(C(F)(F)F)cc1 | · | · | · | · | · | -21
Cc1cccc(NC(=O)c2cnc3ccccn3c2=O)c1 | -1 | 67* | -42 | 81* | 67* | ·
CO[C@@H]1CN(C)C(=O)c2cc(NC(=O)c3cccc(F)c3)ccc2OC[C@H](C)N(C(C)=O)C[C@@H]1C | · | · | · | · | · | 3
CC(C)Nc1ccc(Nc2ccnc3cc4ccccc4cc23)cc1 | -1 | 5 | 39 | -16 | -9 | 74*
O=C(C[C@H]1C=C[C@H](NC(=O)Nc2ccc3c(c2)OCO3)[C@@H](CO)O1)NCc1ccc(Cl)cc1 | · | · | · | · | · | 6
O=C1c2ccccc2-c2nccnc21 | 0 | 6 | 27 | -7 | 4 | ·
COc1ccc(C#Cc2ccc3c(c2)O[C@H](CN(C)C(=O)c2ccccn2)[C@@H](C)CN([C@H](C)CO)S3(=O)=O)cc1 | · | · | · | · | · | 2
CCNC(=S)NNC(=O)c1cc(-c2cccc(OCC)c2)nc2ccccc12 | 0 | -5 | -64 | -7 | -2 | ·
NC(=O)c1ccsc1NC(=O)c1cc(=O)c2ccccc2o1 | -1 | 65* | 6 | 41 | 26 | -3
Cn1c2ccccc2c(=O)c2cc(C#Cc3cccc(N)c3)ccc21 | · | 32 | i | 25 | 20 | ·
CN1C(=O)c2cc(NC(=O)C3CCCC3)ccc2OC[C@@H]2O[C@@H](CC(=O)NCc3ccccc3F)CC[C@@H]21 | · | · | · | · | · | -8
COCC(=O)N(C)C[C@H]1Oc2ncc(C#Cc3ccc(F)cc3)cc2C(=O)N([C@H](C)CO)C[C@@H]1C | · | · | · | · | · | -4
COc1cccc(-c2csc(NC3OC(=O)c4c3ccc(OC)c4OC)n2)c1 (stereo not drawn) | 0 | -5 | 15 | -25 | -13 | -28
Cc1ccc2nsnc2c1NC(=O)c1ccc([N+](=O)[O-])cc1 | 0 | -7 | 21 | 5 | -4 | ·
CC(=O)Nc1ccc2ccccc2c1 | 2 | 3 | 6 | 3 | 10 | ·
Cn1cccc1C(=O)C(=O)Nc1cccc(Cl)c1Cl | -3 | 89* | 20 | 12 | 4 | ·
CCOc1ccccc1NC(=O)Nc1ccc(Cl)cc1 | -2 | 72* | 14 | 83* | 52* | ·
CC(C)(C)[C@H](N)C(=O)N[C@H]1CCC2C3CC=C4C[C@@H](O)CC[C@]4(C)C3CC[C@@]21C (stereo partly drawn) | · | -3 | 4 | 21 | 5 | 65*
CCCNC(=O)N(C)C[C@H]1Oc2ncc(C#CC3(O)CCCC3)cc2C(=O)N([C@H](C)CO)C[C@H]1C | · | · | · | · | · | 26
C[C@@H]1CCCCO[C@H](CN(C)C(=O)CCCN(C)C)[C@H](C)CN([C@@H](C)CO)C(=O)c2cc(NC(=O)c3ccccc3)ccc2O1 | · | · | · | · | · | -3
Cn1c(/C=C/c2ccccc2[N+](=O)[O-])nc2ccccc2c1=O | 0 | -2 | 8 | -10 | -4 | -17
N#C/C(=C\c1ccc(OCc2ccc(C(=O)O)cc2)cc1)C(=O)N1CCOCC1 | 73* | 30 | -3 | 22 | 31 | 80*
O=C(CN1C(=O)c2ccccc2S1(=O)=O)Nc1ncc(Cl)cc1Cl | · | -3 | -32 | -4 | 10 | 69*
O=C(c1ccc(OC2CCN(Cc3ccccn3)CC2)cc1)N1CCC[C@H]1CO | 16* | -12 | 5 | -27 | -12 | -5
O=C(O)C[C@@H]1C[C@H]2c3cc(NC(=O)C4CCC4)ccc3O[C@H]2[C@@H](CO)O1 | · | · | · | · | · | -7
SMILES | HSP90 inh | SENP7 inh | SENP8 block-1 | SENP6 inh | SENP8 block-2 | LGR2 antag
O=C1/C(=C/c2cccnc2)CCC/C1=C\c1cccnc1 | -3 | · | · | · | · | 90*
CC(=O)Nc1cc(NC(C)=O)cc(-c2nc3ccccc3[nH]2)c1 | 2 | -5 | -11 | -7 | -5 | ·
CC(=O)C1CCC2C3CC=C4CC(SC(=N)N)CCC4(C)C3CCC12C (stereo not drawn) | · | · | 16 | · | · | 90*
O=[N+]([O-])c1ccc2[nH]c(O)c(N=NC(=S)Nc3cccnc3)c2c1 | 3 | -7 | 42* | -20 | -4 | -7
COC(=O)C1=C(C(=O)OC)SC(=C2C(=S)C(C)(C)N(C(=O)C3CC3)c3ccccc32)S1 | 5 | 10 | 42* | 10 | -5 | ·
Cc1c(C(=O)O/N=C(\N)c2ccccn2)cccc1[N+](=O)[O-] | 8 | 85* | 6 | 79* | 78* | ·
